In PubChem BioAssay:
Active and inactive are the calls of the source.

Columns and labels:
[1] = optical density shifts of acrAB sulA E. coli – strain DRC41, OD650, 48 h, E. coli filamentation inducer project, primary screen (AID 1152); conditions: higher = more signal, called active from +8 up or from −8 down;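 also: E. coli MC1000 strain DRC41 lacking acrAB efflux pump and sulA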
[2] = probe aLefty1 binding on compound microarray – biochemical, small-molecule microarray, 635/667 nm fluorescence, primary screen (AID 1153); conditions: higher = more signal;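 also: score merges spot fluorescence with signal-to-noise ratio from the scanned slide images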
[3] = plasmodial surface anion channel blockers, osmotic lysis – cell-based, P. falciparum Indochina, OD700, 1 h, primary screen (AID 1154); conditions: P. falciparum Indochina infected RBC osmotic lysis, higher = more signal, called active from +8 up or from −8 down
[4] = plasmodial surface anion channel blockers, osmotic lysis – cell-based, P. falciparum Indochina, OD700, 2 h, primary screen (AID 1155);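 also: lysis reports solute entry through the parasite surface anion channel PSAC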; conditions: P. falciparum Indochina infected erythrocytes, higher = more signal, called active from +8 up or from −8 down
[5] = changes in parasitized red cell lysis, either direction – P. falciparum Indochina, OD700, 3 h, PSAC antagonist project, primary screen (AID 1156); conditions: P. falciparum-infected erythrocytes, osmotic lysis, higher = more signal, called active from +8 up or from −8 down
[6] = plasmodial surface anion channel blockers, osmotic lysis – cell-based, P. falciparum Indochina, OD700, 18 h, primary screen (AID 1157); conditions: P. falciparum Indochina infected erythrocytes, osmotic lysis OD700, 18 h; higher = more signal, called active from +8 up or from −8 down
[7] = S6 kinase pathway phospho-S6 level changes – cell-based, A549, cytoblot, luminescence, serum-stimulated, primary screen (AID 1158); conditions: 5 h, higher = more signal;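 also: serum-stimulated A549 lung adenocarcinoma cells; signal is phosphorylated S6 detected by cytoblot immunostaining with HRP secondary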
[8] = biological target: NADPH oxidase 2 (Homo sapiens) (UniProt P04839); experiment: compounds shifting NOX2 Amplex Red fluorescence – cell-based, HEK293-NOX2, PMA-stimulated, NOX inhibitor project, primary screen (AID 1159); conditions: 45 min, higher = more signal, called active from +8 up or from −8 down; also: test concentration not given here
Chain of NADPH oxidase 2 (Homo sapiens) (P04839 whole entry, looked up): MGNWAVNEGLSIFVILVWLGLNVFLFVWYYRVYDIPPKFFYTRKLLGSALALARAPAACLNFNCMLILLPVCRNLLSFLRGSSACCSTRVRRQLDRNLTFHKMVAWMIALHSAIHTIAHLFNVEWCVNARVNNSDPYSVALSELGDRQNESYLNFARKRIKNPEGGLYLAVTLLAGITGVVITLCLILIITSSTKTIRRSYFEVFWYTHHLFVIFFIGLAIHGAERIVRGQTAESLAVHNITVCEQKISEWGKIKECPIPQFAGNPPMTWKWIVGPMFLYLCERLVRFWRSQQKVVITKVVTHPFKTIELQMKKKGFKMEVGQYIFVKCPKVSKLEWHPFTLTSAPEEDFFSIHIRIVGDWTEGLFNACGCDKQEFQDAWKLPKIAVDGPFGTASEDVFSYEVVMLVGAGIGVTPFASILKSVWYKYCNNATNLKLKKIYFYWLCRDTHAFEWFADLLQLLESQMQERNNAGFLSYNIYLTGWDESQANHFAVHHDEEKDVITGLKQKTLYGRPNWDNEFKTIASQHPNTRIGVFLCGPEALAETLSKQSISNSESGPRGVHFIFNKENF

[9] = biological target: NADPH oxidase 4 (Homo sapiens) (UniProt Q9NPH5); experiment: compounds shifting NOX4 Amplex Red fluorescence – cell-based, HEK293-NOX4, tetracycline-induced, NOX inhibitor project, primary screen (AID 1160); conditions: HEK293-NOX4, Amplex Red H2O2 fluorescence, 45 min; higher = more signal, called active from +8 up or from −8 down
Chain of NADPH oxidase 4 (Homo sapiens) (Q9NPH5 whole entry, looked up): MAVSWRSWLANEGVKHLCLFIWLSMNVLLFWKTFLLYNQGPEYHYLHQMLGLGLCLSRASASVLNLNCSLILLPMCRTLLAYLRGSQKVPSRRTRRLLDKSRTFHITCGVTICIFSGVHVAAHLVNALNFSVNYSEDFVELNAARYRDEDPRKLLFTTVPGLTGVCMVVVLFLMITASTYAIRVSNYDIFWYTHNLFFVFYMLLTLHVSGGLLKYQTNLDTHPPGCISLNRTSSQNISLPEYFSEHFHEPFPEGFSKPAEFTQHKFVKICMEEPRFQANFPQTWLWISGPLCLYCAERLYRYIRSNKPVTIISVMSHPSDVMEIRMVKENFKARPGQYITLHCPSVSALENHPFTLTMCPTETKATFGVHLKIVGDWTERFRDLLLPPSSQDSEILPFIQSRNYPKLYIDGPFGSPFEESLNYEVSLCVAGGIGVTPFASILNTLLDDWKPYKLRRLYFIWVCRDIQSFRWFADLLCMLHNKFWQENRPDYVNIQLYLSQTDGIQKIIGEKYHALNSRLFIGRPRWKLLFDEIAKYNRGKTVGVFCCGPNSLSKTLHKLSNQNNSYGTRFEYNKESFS

[10] = biological target: NADPH oxidase 5 (Homo sapiens) (UniProt Q96PH1); experiment: compounds shifting NOX5 Amplex Red fluorescence – cell-based, HEK293-NOX5, NOX inhibitor project, primary screen (AID 1161); conditions: HEK293-NOX5, ionomycin, 45 min, higher = more signal
Chain of NADPH oxidase 5 (Homo sapiens) (Q96PH1 whole entry, looked up): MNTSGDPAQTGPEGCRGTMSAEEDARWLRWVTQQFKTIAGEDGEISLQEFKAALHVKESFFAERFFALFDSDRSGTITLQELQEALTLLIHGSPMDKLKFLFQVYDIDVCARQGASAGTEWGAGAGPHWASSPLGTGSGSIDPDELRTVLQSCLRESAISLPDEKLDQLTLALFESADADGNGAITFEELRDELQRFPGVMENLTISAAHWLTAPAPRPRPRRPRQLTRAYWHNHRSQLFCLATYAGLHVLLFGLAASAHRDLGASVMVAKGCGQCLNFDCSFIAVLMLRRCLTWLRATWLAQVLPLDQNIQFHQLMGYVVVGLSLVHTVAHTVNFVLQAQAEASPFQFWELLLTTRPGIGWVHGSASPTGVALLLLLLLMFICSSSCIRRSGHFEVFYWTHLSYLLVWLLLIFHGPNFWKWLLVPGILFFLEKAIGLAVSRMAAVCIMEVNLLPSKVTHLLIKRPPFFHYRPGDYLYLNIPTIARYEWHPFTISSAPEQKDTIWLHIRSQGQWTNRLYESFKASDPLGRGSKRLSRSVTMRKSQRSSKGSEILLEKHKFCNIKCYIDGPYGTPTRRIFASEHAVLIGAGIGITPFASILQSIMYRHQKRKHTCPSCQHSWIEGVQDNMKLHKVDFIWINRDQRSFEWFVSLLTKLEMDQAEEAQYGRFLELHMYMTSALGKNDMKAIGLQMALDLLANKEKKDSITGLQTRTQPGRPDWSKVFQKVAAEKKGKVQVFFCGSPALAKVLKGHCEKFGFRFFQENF

## C=C(COC)/C(=C/C[C@@H](OC(=O)c1ccncc1)c1ccccc1OCCO)c1cnc2ccccc2c1
[1]
  z-score: 0.588 (inactive)
[2]
  composite z-score: 0.333
[3]
  z-score: 25.7 (active)
[4]
  z-score: 11.5 (active)
[5]
  z-score: 0.518 (inactive)
[6]
  z-score: 1.09 (inactive)
[7]
  z-score: 0.261
[8]
  z-score: 0.0701 (inactive)
[9]
  z-score: 0.217 (inactive)
[10]
  z-score: -1.13

## COCCCNC(=O)[C@@]1(CCC(=O)OC(C)(C)C)N=C(c2ccc(OCCCO)cc2)O[C@H]1c1ccccc1
[1]
  z-score: 1.41 (inactive)
[2]
  composite z-score: 0.0949
[3]
  z-score: 12.9 (active)
[4]
  z-score: 1.15 (inactive)
[5]
  z-score: 0.384 (inactive)
[6]
  z-score: 0.566 (inactive)
[7]
  z-score: -0.422
[8]
  z-score: -0.865 (inactive)
[9]
  z-score: 0.388 (inactive)
[10]
  z-score: 0.188

## COc1ccc([Si](C)(C)[C@@H]2[C@@H](CC(=O)N3Cc4ccccc4C[C@H]3CO)O[C@]3(C(=O)N(Cc4ccc(I)cc4)c4ccccc43)[C@H]2C)cc1
[1]
  z-score: 1.35 (inactive)
[2]
  composite z-score: 0.0063
[3]
  z-score: 4.93 (inactive)
[4]
  z-score: 1.98 (inactive)
[5]
  z-score: 2.47 (inactive)
[6]
  z-score: 1.21 (inactive)
[7]
  z-score: 0.192
[8]
  z-score: 1.19 (inactive)
[9]
  z-score: 1.15 (inactive)
[10]
  z-score: 0.652

## C=CCOC(=O)[C@@H]1[C@H]2C(=O)O[C@H](c3ccccc3)[C@H](c3ccccc3)N2[C@H](c2ccc(OCCOC(=O)[C@H]3C[C@H]4C(=O)N[C@@H](CCCCN(C)C)C(=O)N4[C@H]3c3cccc(OCCO)c3)cc2)[C@@]12C(=O)Nc1ccccc12
[1]
  z-score: 0.171 (inactive)
[2]
  composite z-score: 0.464
[3]
  z-score: 0.323 (inactive)
[4]
  z-score: 0.0285 (inactive)
[5]
  z-score: -0.703 (inactive)
[6]
  z-score: 0.0555 (inactive)
[7]
  z-score: -0.547
[8]
  z-score: 0.209 (inactive)
[9]
  z-score: -0.186 (inactive)
[10]
  z-score: -0.538

## CN1C(=O)C2C=CC(C(O)c3ccc([N+](=O)[O-])cc3)N(Nc3ccccc3)C2C1=O (stereo not given)
[1]
  z-score: -1.93 (inactive)
[2]
  composite z-score: 0.658
[3]
  z-score: 1.98 (inactive)
[4]
  z-score: 1.36 (inactive)
[5]
  z-score: 2.88 (inactive)
[6]
  z-score: 1.44 (inactive)
[7]
  z-score: -1.06
[8]
  z-score: -1.45 (inactive)
[9]
  z-score: -5.03 (inactive)
[10]
  z-score: -3.26

## CN1C(=O)C2C=CC(C(O)COCc3ccccc3)N(Nc3ccc([N+](=O)[O-])cc3[N+](=O)[O-])C2C1=O (stereo not given)
[1]
  z-score: -0.416 (inactive)
[2]
  composite z-score: 0.332
[3]
  z-score: 3.59 (inactive)
[4]
  z-score: 1.4 (inactive)
[5]
  z-score: -0.0794 (inactive)
[6]
  z-score: 1.05 (inactive)
[7]
  z-score: -0.859
[8]
  z-score: 0.223 (inactive)
[9]
  z-score: -2.17 (inactive)
[10]
  z-score: -0.914

## C=CC[C@]1(C(=O)NCCN2CCOCC2)N=C(c2ccc(OCCCO)cc2)O[C@H]1c1ccccc1
[1]
  z-score: -0.151 (inactive)
[2]
  composite z-score: 0.296
[3]
  z-score: 4.72 (inactive)
[4]
  z-score: 0.644 (inactive)
[5]
  z-score: 0.168 (inactive)
[6]
  z-score: 0.275 (inactive)
[7]
  z-score: -0.45
[8]
  z-score: 0.0905 (inactive)
[9]
  z-score: -0.0559 (inactive)
[10]
  z-score: 0.115

## CCCCN1CC=CC23O[C@@H]4C=CCCOC(=O)C4[C@H]2C(=O)N(CCO)[C@@H]3C1=O (stereo not given in full)
[1]
  z-score: 0.634 (inactive)
[2]
  composite z-score: -0.239
[3]
  z-score: 0.506 (inactive)
[4]
  z-score: 0.303 (inactive)
[5]
  z-score: 1.21 (inactive)
[6]
  z-score: 0.211 (inactive)
[7]
  z-score: -0.357
[8]
  z-score: 1.09 (inactive)
[9]
  z-score: 0.519 (inactive)
[10]
  z-score: 0.432

## C[C@]1(C(=O)NCC(F)(F)F)c2ccccc2C(=O)N(Cc2cc(C(F)(F)F)cc(C(F)(F)F)c2)[C@H]1c1ccc(CO)cc1
[1]
  z-score: 1.17 (inactive)
[2]
  composite z-score: 0.0774
[3]
  z-score: 3.54 (inactive)
[4]
  z-score: -0.0979 (inactive)
[5]
  z-score: -0.29 (inactive)
[6]
  z-score: -0.16 (inactive)
[7]
  z-score: 0.361
[8]
  z-score: -0.905 (inactive)
[9]
  z-score: 0.565 (inactive)
[10]
  z-score: 0.648

## CCOC(=O)C[C@H]1[C@H](OC(=O)c2cc3ccccc3oc2=O)[C@@H](NC(=O)Cc2ccc(OC)cc2)c2cc(OCCCO)ccc2N1C(=O)Cc1ccc(OC)cc1
[1]
  z-score: 0.983 (inactive)
[2]
  composite z-score: 1.28
[3]
  z-score: 6.34 (inactive)
[4]
  z-score: -1.26 (inactive)
[5]
  z-score: -0.456 (inactive)
[6]
  z-score: -2.42 (inactive)
[7]
  z-score: 1.32
[8]
  z-score: 1.38 (inactive)
[9]
  z-score: 1.52 (inactive)
[10]
  z-score: 0.991

## CC(C)c1ccc(NN2C(C(O)C3CCCCC3)C=CC3C(=O)N(c4ccccc4)C(=O)C32)cc1 (stereo not given)
[1]
  z-score: -0.78 (inactive)
[2]
  composite z-score: 0.368
[3]
  z-score: 3.29 (inactive)
[4]
  z-score: 1.71 (inactive)
[5]
  z-score: 0.215 (inactive)
[6]
  z-score: 1.37 (inactive)
[7]
  z-score: -0.996
[8]
  z-score: -1.69 (inactive)
[9]
  z-score: -2.75 (inactive)
[10]
  z-score: -2.44

## COc1ccc([Si](C)(C)[C@H]2[C@H](CC(=O)N(CCO)Cc3ccccc3)O[C@@]3(C(=O)N(Cc4cccc(N5CCCCC5=O)c4)c4ccccc43)[C@@H]2C)cc1
[1]
  z-score: 1.52 (inactive)
[2]
  composite z-score: 0.109
[3]
  z-score: 11.3 (active)
[4]
  z-score: 1.31 (inactive)
[5]
  z-score: 0.4 (inactive)
[6]
  z-score: -0.553 (inactive)
[7]
  z-score: 2.6
[8]
  z-score: 0.0671 (inactive)
[9]
  z-score: 0.591 (inactive)
[10]
  z-score: 2.24

## O=C1NC(=O)C2C1C=CC(C(O)C(O)CO)N2Nc1ccccn1 (stereo not given)
[1]
  z-score: -0.0393 (inactive)
[2]
  composite z-score: 0.586
[3]
  z-score: 0.0087 (inactive)
[4]
  z-score: 0.0339 (inactive)
[5]
  z-score: -0.489 (inactive)
[6]
  z-score: -0.145 (inactive)
[7]
  z-score: 1.14
[8]
  z-score: -0.193 (inactive)
[9]
  z-score: -0.921 (inactive)
[10]
  z-score: -0.339
